JMJD2A Tudor: blocks the human JMJD2A Tudor domain; AlphaScreen JMJD2A-Tudor / H3K4me3 peptide binding; Potency, µM (titrated, usually from 114 µM), for the others: at the top dose activity change, negative = inhibition, actives largely listed as inhibitors; 390,000 compounds, 4.4% hits; AID 504339; note: % is set by controls: 0 for no effect and ±100 for the full control effect; nearly all actives have a fitted effect of over 50% in size
Sfp PPTase inh: inhibitors of Bacillus subtilis Sfp phosphopantetheinyl transferase | Potency, µM, inactives show largest response in the series, negative = inhibition, hits mostly inhibitors | Biochemical Sfp PPTase activity, qHTS | Q9F4F7 | 310,000 compounds, 3.5% hits;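 note: the enzyme is Sfp with the accession as filed and its product quenches rhodamine fluorescence; 0% = enzyme reaction without inhibitor and -100% = no enzyme wells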
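Fluorescence-quenching assay with 15 nM Sfp, 5 uM rhodamine-CoA and 12.5 uM BHQ-2-labelled ybbR peptide in pH 7.6 Hepes/MgCl2 buffer. Enzyme was pre-incubated with compound for 15 min at room temperature. Rate was taken from the 30-min fluorescence change (525/598 nm).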
BAZ2B inh: blocks human BAZ2B. Q9UIF8. AlphaScreen BAZ2B-H3K14Ac peptide displacement. Potency, µM (titrated, usually from 114 µM), without a hit: at the top dose activity change, negative = inhibition, usual class: inhibitors. 360,000 compounds, 4.4% hits; note: % is set by controls: 0 for no effect and ±100 for the full control effect; nearly all actives have a fitted effect of over 60% in size
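AlphaScreen luminescence quantifies BAZ2B engagement of H3K14Ac peptide; the protein and biotinylated peptide are both at 50 nM final, buffer PBS pH 7.4 with 0.01% Tween-20, all steps at room temperature.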
G9a inh: inhibitors of human histone lysine methyltransferase G9a; Q96KQ7; 350,000 compounds, 8.8% hits; G9a H3K9 monomethylation, AlphaScreen, 2 h; Potency, µM (top dose mostly 102 µM), for the others: at the highest dose activity, negative = inhibition, actives largely listed as inhibitors; AID 504332; note: % is set by controls: 0 for no effect and ±100 for the full control effect; nearly all actives have a fitted effect of over 75% in size
Target sequence (Q96KQ7 913-1193 limits assumed): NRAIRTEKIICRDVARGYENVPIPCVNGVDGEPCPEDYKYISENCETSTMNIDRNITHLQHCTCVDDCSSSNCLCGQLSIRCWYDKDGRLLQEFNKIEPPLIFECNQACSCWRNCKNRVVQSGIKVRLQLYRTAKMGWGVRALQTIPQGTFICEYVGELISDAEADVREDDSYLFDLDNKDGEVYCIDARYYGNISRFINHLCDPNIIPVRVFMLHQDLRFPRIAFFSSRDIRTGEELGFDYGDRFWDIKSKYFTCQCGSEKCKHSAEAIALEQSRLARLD
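AlphaScreen detection with an anti-monomethyl H3K9 antibody quantified product after a 2 h room-temperature reaction containing 500 nM biotinylated H3K9 peptide, 20 µM SAM and 20 nM enzyme, which had been preincubated 15 min with compound.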
HP1b binding inh: inhibitors of HP1-beta chromodomain binding to methylated histone tails | P83916 | 390,000 compounds, 0.56% hits | AID 540317 | AlphaScreen HP1-beta / biotin-H3K9me3 peptide binding | Potency, µM (highest dose often 114 µM), inactives show at the highest dose activity change, negative = inhibition, most hits filed as inhibitors; note: nearly all actives have a fitted effect of over 70% in size
Target sequence (P83916 whole entry, looked up): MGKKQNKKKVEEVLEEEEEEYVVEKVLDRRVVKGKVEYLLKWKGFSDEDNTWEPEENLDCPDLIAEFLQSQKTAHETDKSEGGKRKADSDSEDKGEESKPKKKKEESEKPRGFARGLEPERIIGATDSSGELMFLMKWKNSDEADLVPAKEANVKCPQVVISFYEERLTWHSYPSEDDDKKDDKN
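HP1-beta protein (50 nM final) preincubated 30 min at room temperature with biotinylated H3(1-18)K9me3 peptide (50 nM) in PBS pH 7.4, 0.01% Tween-20, then compound added for 30 min. AlphaScreen streptavidin donor/nickel chelate acceptor beads (10 ug/mL final), 30 min dark, luminescence read.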
Numbers without * were called inactive; ? = inconclusive; / = no result given; ! = repeats disagree; [ ] = another dose, or the depositor's remark. Rows were chosen to be rich in hits. Some 12% of all compounds tested hit in one or more screens of this group. Calls come from the whole dose curve; as a rule, active = well fitted curve in the direction sought with a large enough effect; inconclusive = small, poorly fitted or top-dose-only effect, or another doubt; inactive = no such curve, though single readings can be large; an effect the other way counts as inactive or inconclusive. Potency is the fitted concentration of half-maximal effect.

SMILES	JMJD2A Tudor	Sfp PPTase inh	BAZ2B inh	G9a inh	HP1b binding inh
CCC(=O)Oc1ccc(C(=O)Nc2cccc(C(=O)c3ccccc3)c2)cc1	3.2%	12.8%	?	44.7%[59 µM]	11.1%
O=C(Oc1ccc(C(=S)N2CCOCC2)cc1)c1ccc([N+](=O)[O-])cc1[N+](=O)[O-]	?	-9.5%	-1.3%	44.7µM*	13.2%
CC(CCC(=O)O)C1CCC2C3C(=O)CC4CC(=O)CC[C@@]4(C)C3CC(=O)[C@]12C (some centres undefined)	/	7.6%	/	-6.0%[2.33 µM]	/
CCOP(=O)(OCC)C1(O)C(=O)Nc2ccccc21 (centres undefined)	-19.3%	10.7%	-5.1%	9.1%[59 µM]	16.5%
CN(C)C1C(=O)C(C(N)=O)=C(O)C2(O)C(=O)C3=C(O)c4c(O)cccc4C(C)(O)C3CC12 (centres undefined)	39.8µM*	-1.1%	12.6µM*	?	-12.3%
Cc1c(N=Nc2c(O)n(C)c(=O)n(C)c2=O)c(=O)n(-c2ccccc2)n1C	-30.5%	-27.8%	35.5µM*	?	25.8%
O=C(C1CC(c2ccccc2O)=NO1)N1CCC2(CC1)OCCO2 (centres undefined)	14.1µM*	3.0%	-7.9%	50.1µM*	12.5%
CC(C)(C)c1ccc(C(=O)NC(=S)Nn2cnnc2)cc1	-17.1%	?	8.0%	31.6µM*	-5.4%
CNNC	/	11.2µM*	/	/	/
COc1cc(/C=C2\C(=O)NC(=O)N(c3ccc(C)cc3)C2=O)cc(OC)c1O	-2.7%	35.5µM*	4.1%	20µM*	25.5%
CCC(C)C1NC(=O)C(C(C)=O)=C1O (centres undefined)	-23.1%	-4.0%	50.1µM*	13.6%[12.7 µM]	44.3%
CN1C(=O)C(=Cc2ccc(N(C)C)c([N+](=O)[O-])c2)C(=O)N(C)C1=O	/	56.2µM*	14.3%	116.9%[59 µM]	/
NC[C@H](CP(=O)(O)O)c1ccc(Cl)cc1	/	-1.6%	/	/	/
COc1ccc2[nH]c(C)c(CCN3CCC(=O)C(C)C3C)c2c1 (centres undefined)	?	5.0%	?	?	14.4%
CCCCn1c(O)c(C=Nc2c(C)n(C)n(-c3ccccc3)c2=O)c(=O)[nH]c1=O	-1.9%	6.9%	-1.4%	56.2µM*	26.2%
O=C(CN1CCCCC1)c1ccc(OC(F)F)cc1	-20.6%	3.6%	-28.8%	?	39.9%
NC1CCCCC1N=Cc1c(O)n(CCc2ccc(F)cc2)c(=O)[nH]c1=O (centres undefined)	-19.6%	2.5%	44.7µM*	1µM*	25.1%
Cc1ccc(N2C(=O)NC(=O)/C(=C\c3cccn3C(C)(C)C)C2=O)cc1	-16.0%	14.7%	-1.1%	?	42.3%
CC(=O)Nc1nc(CCl)cs1	-30.1%	-5.7%	-19.4%	20µM*	31.9%
COC(=O)C1=C(c2ccc(Cl)c(C(F)(F)F)c2)C[C@@H]2CC[C@H]1N2C(=O)NCCOc1ccc(OC)cc1	-28.3%	/	13.3%	30.4%[2.33 µM]	2.9%
c1ccc(CNCCc2c[nH]c3ccccc23)cc1	-17.0%	-3.2%	?	4.1%	11.7%
O=C1NC(=O)C(=O)C(=O)N1	/	14.1µM*	/	/	/
COc1cccc(NC(=O)Cn2c(-c3nonc3N)nc3ccccc32)c1	-5.9%	/	1.1%	-1.5%[59 µM]	42.5%
CNCCc1c[nH]c2ccccc12	-16.6%	21.2%	-21.3%	28.2µM*	29.4%
COc1cc2[nH]c(=O)n(Cc3ccc(C(=O)NC4CCCC4)cc3)c(=O)c2cc1OC	-24.3%	22.8%	4.1%	6.9%[12.7 µM]	53.8%
SMILES	JMJD2A Tudor	Sfp PPTase inh	BAZ2B inh	G9a inh	HP1b binding inh
O=C(O)CCCC[C@H]1SC[C@H]2NC(=O)N[C@@H]21	/	14.6%	/	0.398µM*	/
CCC(=NCCCn1ccnc1)c1c(O)n(-c2ccc(OC)cc2)c(=O)[nH]c1=O	-8.3%	-15.6%	-6.3%	/	11.1%
O=c1[nH]c(=S)[nH]c(O)c1N=Nc1ccc(S(=O)(=O)N2CCOCC2)cc1	-29.3%	-18.4%	?	/	18.5%
O=C(OCC(=O)N1CCOCC1)c1ccc[nH]c1=O	17.8µM*	1.7%	/	20µM*	-3.8%
COc1ccc(CNCCc2c(C)[nH]c3ccc(OC(F)(F)F)cc23)c(OC)c1	17.8µM*	?	56.2µM*	44.7µM*	?
COc1cccc(C2=CC(c3cc(Br)ccc3F)n3nnnc3N2)c1 (centres undefined)	-9.6%	/	8.0%	11.2µM*	63.7%
CN(C)P(=O)(NC(=O)c1cccn1C)N(C)C	-18.1%	-9.1%	-7.7%	21.2%	31.5%
COc1cccc(C(=O)c2c(N)c(-c3nc(-c4ccccc4)cs3)c3ccccn23)c1	7.0%	/	8.9%	34.4%[59 µM]	68.8%
Oc1cc2c(cc1CN1CCN(c3ccc(F)cc3)CC1)OCO2	?	7.6%	?	8.91µM*	-9.8%
CC(C)C(=O)Nc1ccc([N+](=O)[O-])c(C(F)(F)F)c1	-11.5%	13.4%	-10.5%	2.51µM*!	33.7%
CCOC(=O)C1(c2ccccc2)CCN(Cc2cccc(C(=O)O)c2)CC1	-15.7%	-9.6%	0.1%	-95.2%	22.3%
COC(=O)CCCCC1SCC(NC(=O)c2ccccc2)C1Cl (centres undefined)	-11.7%	0.0%	79.4µM*	-41.3%	35.6%
CNC(=O)c1cccn(Cc2ccc(C(F)(F)F)cc2)c1=O	-3.8%[11.4 µM]	8.8%	-4.3%	-4.1%	45.4%
Oc1ccccc1CN(CCc1ccccc1)Cc1ccccc1	44.7µM*	?	?	-9.7%[0.501 µM]	-19.5%
O=C1Nc2ccccc2/C1=C/c1cnc[nH]1	-17.9%	14.4%	?	44.0%[59 µM]	17.4%
O=c1oc2ccccc2c(O)c1[C@H]1c2ccc(O)cc2Oc2c1c(=O)oc1ccccc21	-20.7%	-3.9%	-13.4%	/	15.7%
O=c1[nH]c(=S)[nH]c(O)c1N=Nc1ccc2c(c1)OCO2	-9.0%	0.1%	-29.0%	?	24.2%
O=c1[nH]c(=O)n(Cc2ccccc2)c(O)c1/C=C1\C=Nc2ccccc21	-31.5%	?	-15.9%	-45.4%	51.9%
COc1cc(C(C)=O)ccc1OC(=O)N(C)c1ccccc1	-12.0%	10.8%	-0.4%	/	36.4%
COc1cccc(CNC(=O)c2cccc(S(=O)(=O)N3CCN(C)CC3)c2)c1	-9.6%	12.8%	-9.3%	39.8µM*	-0.5%
Cn1ncnc2c(=O)n(C)c(=O)nc1-2	-4.3%	?	7.7%	12.6µM*	62.1%
O=C(Nc1cccnc1)C1CCN(S(=O)(=O)c2cccs2)CC1	-17.4%	5.3%	1.5%	16.5%	17.5%
CCOC(=O)c1c(P(=O)(N2CCOCC2)N2CCOCC2)noc1N	-2.3%[11.4 µM]	-2.3%	9.0%	-25.5%	69.8%
O=C(N/N=C/c1ccncc1)c1cnccn1	?	-6.2%	?	2.5%	38.0%
O=[N+]([O-])c1ccc(CN2CCN(c3ccc(Cl)cc3)CC2)o1	17.8µM*	79.4µM*	44.7µM*	/	?
N#CCCN	/	/	/	-16.6%[59 µM]	/
Cc1cc(C)n(C(=O)c2ccc([N+](=O)[O-])cc2[N+](=O)[O-])n1	-16.7%	15.2%	?	-4.8%[59 µM]	11.7%
Cn1c(NN=O)nc2ccccc21	?	39.8µM*	?	8.91µM*	-1.6%
COc1ccc(/C=C2/C(=O)N(c3ccccc3)N=C2C)cc1	20µM*	/	/	/	50.1µM*
CC1=CC(=C2C(=O)NC(=S)NC2=O)C=C(C(F)(F)F)N1Cc1ccccc1	-6.4%	7.6%	2.8%	79.4µM*	58.9%
